ALOX12 inh: inhibitors of human 12S-lipoxygenase ALOX12; P18054; 1.1% of 580,000 active; AID 1671190; purified 12hLO, xylenol orange hydroperoxide absorbance; Potency, µM (highest dose often 108 µM), for the others: at the top dose activity change, negative = inhibition, actives largely listed as inhibitors; note: potency is the fitted concentration of half-maximal effect
Target sequence (P18054 whole entry, looked up): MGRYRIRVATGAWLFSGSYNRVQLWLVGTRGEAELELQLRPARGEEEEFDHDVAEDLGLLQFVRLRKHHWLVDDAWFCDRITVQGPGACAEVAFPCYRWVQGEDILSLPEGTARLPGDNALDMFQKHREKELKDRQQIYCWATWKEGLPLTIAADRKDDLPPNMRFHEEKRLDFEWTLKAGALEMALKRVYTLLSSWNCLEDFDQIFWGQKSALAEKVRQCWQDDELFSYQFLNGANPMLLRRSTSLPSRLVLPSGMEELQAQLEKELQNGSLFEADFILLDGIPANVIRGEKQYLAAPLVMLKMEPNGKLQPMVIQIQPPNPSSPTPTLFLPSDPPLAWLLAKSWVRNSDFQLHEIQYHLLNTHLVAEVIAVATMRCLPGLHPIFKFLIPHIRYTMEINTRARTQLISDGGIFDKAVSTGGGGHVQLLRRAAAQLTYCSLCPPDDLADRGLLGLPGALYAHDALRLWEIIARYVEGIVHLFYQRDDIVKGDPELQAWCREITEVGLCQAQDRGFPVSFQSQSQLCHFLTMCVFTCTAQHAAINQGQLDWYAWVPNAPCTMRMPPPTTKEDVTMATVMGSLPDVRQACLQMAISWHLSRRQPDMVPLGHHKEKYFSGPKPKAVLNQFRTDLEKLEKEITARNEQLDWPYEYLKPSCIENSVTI
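Purified human 12hLO at 150 nM in 25 mM Hepes, 0.01% Triton X-100, pH 7.0, preincubated 15 min at room temperature with compound. Reaction started with 40 uM arachidonic acid, 30 min at room temperature. Hydroperoxide measured by Fe-xylenol orange, 573/405 nm absorbance ratio.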
HT1080 IDH1KD tx: HT-1080 IDH1 knockdown cell toxicity (counter line); HT-1080 IDH1 knockdown viability, ATP luminescence, 48 h; 2% of 360,000 active; AID 686971; Potency, µM (highest dose often 46.1 µM), for the others: top-dose activity, negative = toxicity, usual class: cytotoxic;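 note: potency is the fitted concentration of half-maximal effect; 0% = DMSO wells and -100% = cell-free medium wells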
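In this qHTS, HT-1080 cells depleted of IDH1 are exposed for 48 h at 37 °C to compound titrations. Toxicity is scored from CellTiter-Glo luminescence, with DMSO as full viability and medium alone as none.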
IL-1B inflam inh: blocks inflammasome-driven IL-1 beta release | THP-1 LPS/ATP IL-1B secretion, AlphaLISA, 16 h; stronger effect = lower value | activity change, % at 57.5 µM | 4.7% of 360,000 active; in the data active = activity change below about -50%; inconclusive = mostly about -30% to -49%
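THP-1 cells pretreated 1 hr with compounds (up to 57.5 uM final), then stimulated with LPS (250 ng/mL final) plus ATP (1.25 mM final); secreted IL-1B measured by AlphaLISA after 16 hr, decreased signal indicating inhibition.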
HT1080-NT tox: kills 2HG-producing HT-1080-NT fibrosarcoma cells. 1.6% of 360,000 active. Potency, µM (top dose mostly 46.1 µM), for the others: at the top dose activity, negative = less viability, usual class: cytotoxic. AID 686970. HT-1080-NT fibrosarcoma viability, CellTiter-Glo ATP luminescence, 48 h;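 note: NT is the 2HG producing partner of a matched IDH1 knockdown line; potency is the fitted concentration of half-maximal effect; 0% = DMSO-treated cells and -100% = media-only wells without cells; nearly all actives have a fitted effect of over 55% in size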
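A 48-hour cytotoxicity screen used HT-1080-NT cells plated 2 hours before compound delivery. ATP-based CellTiter-Glo luminescence measured viability, normalized to DMSO and no-cell controls.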
DT40 TDP1 no CPT: qHTS for Inhibitors of human tyrosyl-DNA phosphodiesterase 1 (TDP1): qHTS in cells in absence of CPT; DT40 Tdp1-/- hTDP1 cells, no CPT, ATP luminescence, 48 h; Potency, µM (highest dose often 46.2 µM), without a hit: top-dose activity change, negative = growth inhibition, actives largely listed as inhibitors; 15% of 420,000 active; AID 686978, 2013; note: potency is the fitted concentration of half-maximal effect; nearly all actives have a fitted effect of over 55% in size
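Growth of hTDP1-complemented DT40 Tdp1-knockout cells is measured by ATP luminescence after at least 48 hr compound exposure at 37 °C, with DMSO substituting for the 20 nM CPT used in the parallel screen.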
TDP1 cell CPT: growth inhibition of DT40 Tdp1-/-;hTDP1 cells with camptothecin (screen for TDP1 inhibitors) | chicken DT40 Tdp1-/-;hTDP1 cells + 20 nM CPT, ATP luminescence, 48 h | Potency, µM (doses to about 46.2 µM), without a hit: top-dose activity change, negative = growth inhibition, usual class: inhibitors | 12% of 420,000 active | AID 686979; note: potency is the fitted concentration of half-maximal effect; nearly all actives have a fitted effect of over 55% in size
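Chicken DT40 Tdp1-/- cells complemented with human TDP1, 400 cells/well, exposed to compounds plus 20 nM camptothecin for at least 48 h at 37 C; viability read as ATP content by CellTiter-Glo luminescence.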
Starred values were filed as active, the others as inactive; ? = inconclusive; · = no result shown; [ ] = another dose, or the depositor's remark. Only a selection was taken, and hits are over-represented in it overall. Unless noted, calls come from the whole dose curve; as a rule, active = well fitted curve in the direction sought with a large enough effect; inconclusive = small, poorly fitted or top-dose-only effect, or another doubt; inactive = no such curve, though single readings can be large; an effect the other way counts as inactive or inconclusive. Unless noted, % is set by controls: 0 for no effect and ±100 for the full control effect.

SMILES	ALOX12 inh	HT1080 IDH1KD tx	IL-1B inflam inh	HT1080-NT tox	DT40 TDP1 no CPT	TDP1 cell CPT
CCN(CC)c1ccc(NC(=O)CSc2nc(-c3cccs3)cc(C(F)(F)F)n2)cc1	-21%	·	·	·	?	?
Cc1ccc(C23CC4CC(C2)CC(c2csc(NC(=O)c5ccccc5)n2)(C4)C3)cc1	-6%	·	·	·	·	·
Cc1cc(NCCc2cnccn2)nc(-c2ccccc2O)n1	3%	·	·	·	·	·
CC(C)(C)N1C(=O)[C@H]2[C@@H](c3ccc(Br)cc3)N3C(=O)N(c4cccc(Br)c4)C(=O)[C@@]3(Cc3ccccc3)[C@H]2C1=O	·	1%	-8	0%	8.2µM*	?
CCN(Cc1ccc2c(c1)OCCO2)S(=O)(=O)c1cnn(C)c1	2%	·	·	·	·	·
CCc1ccc2oc(C(=O)N3CCC(Cc4ccccc4)CC3)cc(=O)c2c1	-58%	·	·	·	·	·
CC(C)c1ccc(Nc2cc(C(=O)NC3CCCCC3)c3ccccc3n2)cc1	1%	·	·	·	21µM*	10µM*
COc1ccc(NS(=O)(=O)c2cc(NC(=O)C3=NN(c4ccccc4)C(=O)CC3)ccc2OC)cc1	-10%	-16%	-8	-19%	0.18µM*	?
Clc1ccc(CNC[C@H]2Cn3c(-c4ccccc4)cnc3CO2)cc1	25µM*	·	·	·	·	·
COc1ccc(N=c2oc3cc(O)ccc3cc2C(=O)NCC2CCCO2)cc1 (centres undefined)	-5%	8%	-24	1%	?	?
CCCCCC(=O)Nc1nc(C)c(-c2csc(Nc3ccccc3OCC)n2)s1	?	0%	3	?	?	?
COCC(=O)N1CCc2nc(C(C)C)nc(-c3ccc(O)cc3)c2C1	23%	·	·	·	·	·
CCOc1ccc(CN2CCCCC23Cc2ccccc2CNC3=O)cc1 (centres undefined)	5%[6.33 µM]	·	·	·	·	·
Cc1ccc(C(=O)N/N=C/c2nc3ccccc3n2C)cc1	-15%	10µM*	29	8.9µM*	18µM*	?
Cc1cc(C)nc(/N=C(\N)Nc2ccc(S(=O)(=O)O)cc2)n1	-2%	6%	34	13%	8%	0%
COc1ccc(C(=O)NC(Nc2ccc(C)cc2)C(Cl)(Cl)Cl)cc1 (centres undefined)	-19%	?	-72*	-17%	18µM*	21µM*
O=C(Nc1ccc(OC(F)(F)F)cc1)c1ccc(S(=O)(=O)N2CCOCC2)o1	6%	-6%	-51*	-11%	16µM*	?
COc1ccccc1/C=N/NC(=O)c1nnn(-c2nonc2N)c1-c1ccccc1	-10%	0%	3	-1%	-14%	-25%
Cc1ccc(SC2CCN(Cc3cc4n(n3)CCNC4)CC2)cc1	16%	·	·	·	·	·
CCN(CC)C(=O)N1c2ccccc2CC(N(CC)CC)c2ccccc21 (centres undefined)	-7%	-26%	-20	-20%	5.8µM*	7.3µM*
COc1ccc(NC(=O)CN(c2ccc(C)cc2)S(=O)(=O)c2cccc3nonc23)cc1OC	0%	·	·	·	16µM*	-19%
CN1CCCCCCN(C(=O)c2cccn2C)[C@H]2CCC[C@H]2C1=O	11%	·	·	·	·	·
COc1ccccc1CNC(=O)C1Cn2cccc2C(=O)N1Cc1cccnc1 (centres undefined)	40%	·	·	·	·	·
CC(=O)c1ccc(NC(=O)c2ccc(C)c(S(=O)(=O)N3CCOCC3)c2)cc1	-2%	-10%	20	-20%	?	1%
O=C(c1ccc(O)c(Br)c1)c1cc(Br)ccc1O	?	?	25	5.8µM*	?	?
SMILES	ALOX12 inh	HT1080 IDH1KD tx	IL-1B inflam inh	HT1080-NT tox	DT40 TDP1 no CPT	TDP1 cell CPT
COc1ccc(N2CCN(C(=O)NC3CC(=O)N(c4ccc(OC)cc4)C3)CC2)cc1 (centres undefined)	-17%	-10%	0	-11%	-16%	?
COc1ccc(CNC(=O)N2CCN(S(=O)(=O)c3cccc(Br)c3)CC2)cn1	5%	·	·	·	·	·
Cc1ccccc1CC(=O)N1CCC2(CC1)N(C)C(=O)CS2(=O)=O	37%	·	·	·	·	·
O=C(N/N=C/c1ccco1)c1cc(-c2ccccc2)nc2ccccc12	0%	-24%	30	-24%	4.1µM*	?
COCc1cc(=O)n2[nH]cc(-c3ccccc3)c2n1	39%	-27%	2	-5%	?	?
Cc1ccc(NC(=O)CN2CCCC2c2cccs2)cc1S(=O)(=O)N1CCCCC1 (centres undefined)	7%	?	-9	-8%[9.24 µM]	23µM*	18µM*
COc1cc(CCC(C)=O)ccc1O	-6%[176 µM]	·	·	·	·	·
Cc1ccc(S(=O)(=O)Nc2c(C)nn(C)c2C)cc1C	2%	-3%	14	-2%	13µM*	21µM*
CNc1ccccc1C(=O)OCC(=O)c1ccccc1	·	6%	2	19%	-3%	-20%
O=C(Nc1cnn(C23CC4CC(CC(C4)C2)C3)c1)c1cc(-c2ccccc2)on1	-15%	?	-16	5%	21µM*	23µM*
Cc1ccc(N=c2oc3cc(O)ccc3cc2C(N)=O)cc1	-5%	?	?	?	7.3µM*	8.2µM*
O=C(CSc1ncc(-c2ccc(F)cc2)n1Cc1ccco1)Nc1ccc2c(c1)OCO2	33%	-26%	-64*	-18%	?	29µM*
O=C(C[C@@H]1C/C=C\CC[C@@H](Cc2ccc(F)cc2)C(=O)OC[C@@H](Cc2ccccc2)NC1=O)NCCO	?	7%	11	16%	?	15µM*
COc1ccc(C(C(=O)NC2CCCC2)N(C(=O)c2snc(-c3ccc(F)cc3)c2N)c2ccc(F)cc2)cc1 (centres undefined)	-2%	?	47	?	15µM*	9.2µM*
CC1c2cc3c(cc2CCN1C(=O)c1ccc(Cl)cc1)OCCCO3 (centres undefined)	11%	?	-59*	?	13µM*	16µM*
COC(=O)c1ccc(N2C(=O)Cc3cc(OC)c(OC)cc3C2c2ccc(F)cc2)cc1 (centres undefined)	-9%	·	·	·	?	15µM*
CC(=O)N1c2ccc(S(=O)(=O)NCC3CCC(C(=O)Nc4ccc(F)cc4)CC3)cc2CC1C (centres undefined)	?	·	·	·	16µM*	16µM*
Cc1oc(-c2ccccc2)nc1C(=O)OCC(=O)NC(N)=O	-8%	·	·	·	·	·
C[C@H](C(=O)N(C)CCC#N)C1CC[C@@]2(C)Cc3sc(NC(=O)C4CC4)nc3[C@@H](C)[C@@H]2[C@H]1O (some centres undefined)	15%	·	·	·	·	·
CC(O)(c1cccc(F)c1)c1nc(-c2cccc(C(=O)O)c2)cs1 (centres undefined)	-3%	0%	19	9%	-1%	-1%
Cc1nc2ncccn2c1-c1csc(Nc2ccccc2)n1	?	-10%	-1	0%	18µM*	16µM*
O=C1C=CC(=O)N1c1cccc2cccnc12	?	0%	-23	1%	?	16µM*
Cn1c(=O)[nH]c(=O)c2c1nc(Br)n2C/C=N/Nc1ccccc1	-22%	5.8µM*	-3	3.7µM*	-14%	-28%

Assay outcomes as filed in PubChem BioAssay.
